Experimental data from the supplement of paper PMC6555819.

Assays:
Experiment in all cases: PBM binding z-score (relative to random genomic background probes); higher = stronger binding; sequences stand for … in GC…GCGATTGACAGCGTAGAATGAAGG
[1] = system: FXR:RXRa (NR concentration 270 nM, RXRa partner concentration 90 nM)
Summary of the method: (§1)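 Scanned fluorescence from custom Agilent 4×180K protein-binding microarrays was regression-normalized. Binding z-scores use random background probes as reference. Ligand-free nuclear receptor dimers were incubated on the arrays for 1 h and detected with antibodies against each partner (one per run).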

[2] = system: LXRa:RXRa (NR concentration 270 nM, RXRa partner concentration 90 nM)
Summary of the method: as §1

[3] = system: LXRa homodimer (NR concentration 270 nM)
Summary of the method: as §1

[4] = system: LXRb:RXRa (NR concentration 270 nM, RXRa partner concentration 90 nM)
Summary of the method: as §1

[5] = system: LXRb homodimer (NR concentration 270 nM)
Summary of the method: as §1

[6] = system: PPARa:RXRa (NR concentration 270 nM, RXRa partner concentration 90 nM)
Summary of the method: as §1

[7] = system: PPARg:RXRa (NR concentration 180 nM, RXRa partner concentration 90 nM)
Summary of the method: as §1

[8] = system: PPARg:RXRa 270nM:90nM, anti-RXR (NR concentration 270 nM, RXRa partner concentration 90 nM)
Summary of the method: as §1

[9] = system: PPARg:RXRa 30nM:10nM, anti-RXR (NR concentration 30 nM, RXRa partner concentration 10 nM)
Summary of the method: as §1

[10] = system: PPARg:RXRa 90nM:30nM, anti-RXR (NR concentration 90 nM, RXRa partner concentration 30 nM)
Summary of the method: as §1

[11] = system: PPARg:RXRa DBDmut IVT, anti-RXR (DBD mutation: RXRa K156A/R161A, NR concentration 270 nM, RXRa partner concentration 90 nM)
Summary of the method: as §1

[12] = system: PPARg:RXRa IVT, anti-PPARg (NR concentration 270 nM, RXRa partner concentration 90 nM)
Summary of the method: as §1

[13] = system: PPARg DBDmut:RXRa IVT, anti-PPARg (DBD mutation: PPARg1 K132A/R137A, NR concentration 270 nM, RXRa partner concentration 90 nM)
Summary of the method: as §1

[14] = system: PPARg DBDmut IVT, anti-PPARg (DBD mutation: PPARg1 K132A/R137A, NR concentration 270 nM)
Summary of the method: as §1

[15] = system: PPARg homodimer (NR concentration 180 nM)
Summary of the method: as §1

[16] = system: PXR:RXRa (NR concentration 270 nM, RXRa partner concentration 90 nM)
Summary of the method: as §1

[17] = system: PXR homodimer (NR concentration 270 nM)
Summary of the method: as §1

[18] = system: RARa:RXR (NR concentration 270 nM, RXRa partner concentration 90 nM)
Summary of the method: as §1

[19] = system: RARa homodimer (NR concentration 270 nM)
Summary of the method: as §1

[20] = system: RARb:RXRa (NR concentration 270 nM, RXRa partner concentration 90 nM)
Summary of the method: as §1

| Sequence | PBM binding z-score [1] | PBM binding z-score [2] | PBM binding z-score [3] | PBM binding z-score [4] | PBM binding z-score [5] | PBM binding z-score [6] | PBM binding z-score [7] | PBM binding z-score [8] | PBM binding z-score [9] | PBM binding z-score [10] | PBM binding z-score [11] | PBM binding z-score [12] | PBM binding z-score [13] | PBM binding z-score [14] | PBM binding z-score [15] | PBM binding z-score [16] | PBM binding z-score [17] | PBM binding z-score [18] | PBM binding z-score [19] | PBM binding z-score [20] |
| --- | --- | --- | --- | --- | --- | --- | --- | --- | --- | --- | --- | --- | --- | --- | --- | --- | --- | --- | --- | --- |
| TCATATAGGTAATACATGTGAAAGTCGGCATCTA | 0.838 | 1.1 | 0.394 | 0.937 | 0.272 | 1.43 | 1.42 | 2.35 | 3.69 | 3.13 | 3.84 | 2.56 | 1.65 | 1.42 | 0.451 | 0.682 | 0.0389 | 1.03 | 0.882 | 0.439 |
| CCGACTGGCGCAGAAAGGTTACCATACCATCCGG | 0.0917 | 0.658 | -0.132 | 0.749 | -1.07 | 1.8 | 0.613 | 1.16 | -0.315 | 0.337 | -0.18 | -0.419 | -0.533 | -1.05 | 0.499 | 0.354 | -0.51 | 1.14 | -0.466 | 1.35 |
| TCTATTAGTTGGAGGGCAACCGACGAGTCCGTTT | 0.6 | 1.06 | 0.645 | 0.855 | 0.753 | 0.93 | -0.158 | 1.88 | 3.25 | 2.33 | 1.97 | 0.996 | 0.0745 | -0.289 | 1.04 | 1.08 | 1.11 | 0.737 | 0.176 | 1.35 |
| TCATAAAGGTAAAAGGTGAAAGTCGGTGTGGTAA | 3.11 | 2.59 | 0.231 | 2.75 | 0.0475 | 5.08 | 6.24 | 6.25 | 6.38 | 6.73 | 3.49 | 3.5 | 0.634 | 0.86 | 2.26 | 2.56 | 0.65 | 4 | 1.25 | 2.54 |
| CCGACTGGGGCAGAAATGTTACCATACCATCCGG | -0.183 | -0.371 | -0.171 | -0.528 | -0.781 | -0.385 | 0.729 | -0.0813 | -0.351 | -0.433 | 1.57 | 0.993 | -0.699 | -1.22 | -0.25 | -0.347 | -0.252 | -0.499 | -0.698 | 0.0353 |
| CGAACTAGTTCATCCAGGACAGTGAATACATTGA | 0.527 | 0.53 | 0.205 | 0.693 | -0.0526 | 0.838 | 0.619 | 0.145 | 0.0881 | 0.329 | 1.33 | 0.831 | 0.796 | 0.456 | 0.323 | 1.64 | 2.98 | 1.06 | 0.65 | 1.53 |
| CCTCTGAGGACAACAGGAGGTCAGAGCTGCCAGA | 1.9 | 2.12 | 1.95 | 1.33 | -0.394 | 1.88 | 0.389 | 0.288 | -0.556 | -0.276 | 0.791 | 0.943 | -0.185 | -0.809 | 1.58 | 1.87 | 0.497 | 2.39 | 0.218 | 2.9 |
| GCGACTGAGGCATCAGCAGGTTACCATAACTTAA | -0.539 | -0.504 | -0.511 | -0.382 | -0.493 | -0.272 | 0.31 | -0.607 | -0.469 | -0.443 | -0.328 | -0.559 | -1.15 | -0.218 | -0.486 | -0.397 | -0.552 | 0.102 | -0.596 | -0.298 |
| CTACCAAGATGAACAAGGTCGTTGATTACTATTC | 0.828 | 0.783 | 0.9 | 1.49 | 0.267 | 1.09 | 0.228 | 0.135 | -0.0206 | 0.314 | 0.459 | 0.305 | 0.173 | 0.136 | 0.792 | 1.53 | 1.73 | 1.45 | 1.7 | 0.656 |
| TCATATAGGTAAACAGGTGAAAGTCCGTAAGTTA | 0.771 | 1.07 | 0.337 | 0.884 | 0.0234 | 2.39 | 2.99 | 3.77 | 4.16 | 3.87 | 4.87 | 4.6 | 1.08 | 0.871 | 1.31 | 0.894 | 0.216 | 1.3 | 1.12 | 0.78 |
| CGTCCAAGGTCATAGGAGGACAGTGAAGACAGAT | 7.15 | 6.2 | 1.35 | 4.45 | 0.52 | 5.39 | 4.71 | 4.97 | 1.81 | 3.56 | 2.87 | 3.57 | 0.568 | 0.524 | 3.01 | 5.67 | 1.55 | 4.89 | 1.62 | 4.98 |
| TCAGACAGGTGAAGGTAACTTAGGTACGCAGTCG | 1.16 | 2.01 | -0.079 | 1.41 | -0.0603 | 1.46 | 0.846 | 2.45 | 4.08 | 3.11 | 2.71 | 1.37 | 0.399 | 0.159 | 1.08 | 0.989 | 0.206 | 1.27 | 0.365 | 1.15 |
| TCATATAGGTATTACAGGTGAAAGTCGGCATCTA | 1.47 | 2.05 | 1.08 | 1.34 | 0.496 | 1.67 | 1.1 | 2.38 | 4.15 | 3.27 | 3.05 | 1.69 | 0.864 | 0.68 | 1.37 | 0.945 | 0.656 | 1.39 | 1.42 | 0.578 |
| ATATGTGGGTTACATCCGGGTCATTCAGGCTATG | 2.27 | 4.1 | 1.26 | 3.06 | 1.12 | 4.12 | 5.38 | 4.48 | 2.02 | 3.36 | 6.84 | 6.81 | 2.1 | 2.31 | 2.37 | 3.72 | 2.92 | 3.51 | 1.06 | 2.01 |
